# Measured values reported in PubChem BioAssay AID449762 (Southern Research Specialized Biocontainment Screening …, 2010).
# Screen size: about 330,000 compounds; about 1,900 (0.58%) were called active. Roughly 4% stayed inconclusive and do not appear here. Not all results are given here. Potency and affinity values are given separately. A number with no mark means an inactive call. Rule as the data show it: inconclusive = inhibition above about 70% without an active follow-up result; inactive = below that.
# Assay: M. tuberculosis growth inhibition, HTS (AID 449762);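 also: bacterial growth assessed after seven days of incubation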
# Details: M. tuberculosis H37Rv growth inhibition, 7H9 media; at 25 µM; hits give high values
row,SMILES,inhibition [%]
1,N#CCCn1cc(C(=O)Nc2cccc(C(=O)O)c2)c(-c2ccc(Cl)cc2)n1,-2.32
2,Cc1ccccc1COc1ccc(-c2nnn(CC(=O)O)n2)cc1,0.49
3,CCOc1ccc(NC(=O)CN(C)C(=O)c2c(-c3ccccc3)noc2C)cc1OCC,-10.4
4,Cc1ccc(NC(=O)CCC(=O)NNC(=O)CCc2ccccc2)c(C)c1,8.11
5,CCc1ccccc1NNC(=O)CCc1ccccc1,4.45
6,CCOC(=O)CSc1nnc(CSc2nc3sc4c(c3c(=O)[nH]2)CCC4)n1C,-1.21
7,COCCN1C(=O)C(CC(=O)Nc2ccccc2)SC1=Nc1ccc(OC)cc1 (centres undefined),6.34
8,Cc1ccc(NC(=O)c2cc(-c3ccccc3)nn2-c2ccccc2)c(Br)c1,62.5
9,Cc1ccc(NC(=O)c2cc(-c3ccccc3)nn2-c2ccccc2)cc1,0.76
10,Cc1ccnc(NC(=O)COC(=O)C2COc3ccccc3O2)n1 (centres undefined),-4.37
11,CCOc1ccc(S(=O)(=O)N2CCCCC2)cc1NS(=O)(=O)c1cccs1,-3.42
12,COc1cc([C@@H]2c3cc4c(cc3[C@H](O)[C@H]3COC(=O)[C@H]23)OCO4)cc(OC)c1OC,-2.97
13,COc1cc([C@@H]2c3cc4c(cc3[C@@H](OC)[C@H]3COC(=O)[C@H]23)OCO4)cc(OC)c1O,-15.3
14,Cc1ccc(NC(=O)c2ccc3ccccc3n2)nc1,5.21
15,CCc1ccc(NC(=O)C(C)OC(=O)c2ccc(NS(=O)(=O)c3ccc(C)c([N+](=O)[O-])c3)cc2)cc1 (centres undefined),-6.87
16,COc1ccc(CCNC(=O)C2CC(c3cccc([N+](=O)[O-])c3)=NO2)cc1 (centres undefined),2.77
17,CC(C)Cc1nn2c(=O)cc(CSCC(=O)Nc3ccccc3F)nc2s1,-6.22
18,Cc1cc(C(=O)CSc2ccc(Cl)cc2)cc(C)c1OC(=S)N(C)C,-12.1
19,Cc1ccc(N2C(=O)N(CC(=O)c3cc(C)ccc3C)C(=O)C2C)cc1 (centres undefined),4.01
20,CCOc1ccc(NC(=S)NC(=O)c2cccnc2)c([N+](=O)[O-])c1,6.15
21,O=c1[nH]c(=S)n(C2CCCCC2)c(O)c1C=NCCN1CCOCC1,4.57
22,Cn1c(O)c(C=NCCN2CCNCC2)c(=O)n(C)c1=O,-6.91
23,O=C(O)CC1S/C(=N/N=C/c2ccccn2)NC1=O (centres undefined),-2.11
24,O=C1N/C(=N\N=C\c2ccc3ncccc3c2)SC1Cc1ccc(SC(F)F)cc1 (centres undefined),-20.7
